The source of these data is PubChem BioAssay (EPA / NIEHS).

Inconclusive results are not listed. Activity calls are given as the source filed them. How the source made its calls: active means hit-call score of the fitted dose curve at least 0.9, where 1 is the maximum; inconclusive means response in the unintended direction; inactive means score below 0.9.

The nature of assay [1]: TOX21_p53_BLA_p2_viability: Viability Assessment in the Tox21 HCT-116 p53 Agonism Beta-lactamase Assay, Phase 2 (AID 2283591).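 Further: compound exposure lasted 16 h at 37 °C; actives lower the ATP signal meaning cytotoxicity.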 Summed up:
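HCT116 p53-bla cells, 4000/well, dosed after 5 h plating (217-fold dilution of DMSO stocks) and incubated 16 h at 37C. Viability taken as cellular ATP by CellTiter-Glo luminescence after 30 min RT; signal loss marks cytotoxicity.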

Assay [2] has as its target Cellular tumor antigen p53 (Homo sapiens) (UniProt P04637). The assay can be described thus: TOX21_p53_BLA_p2_ratio: Tox21 HCT-116 p53 Agonism Beta-lactamase Assay, Ratio, Phase 2 (AID 2283592). The gist of the method: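 Plated HCT116 p53-bla cells (4000/well) received compound after 5 h, then 16 h at 37C/5% CO2. CCF4-AM added, 2 h RT. Ratio of 460 to 530 nm emission taken as the p53 reporter signal.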

A short description of assay [3]: TOX21_p53_BLA_p3_viability: Viability Assessment in the Tox21 HCT-116 p53 Agonism Beta-lactamase Assay, Phase 3 (AID 2283593).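 Further: cells exposed to compound for 16 h before reading.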 The gist of the method: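 HCT116 cells, 4000/well, dosed 5 h after plating by pin transfer (217-fold dilution from DMSO stock) and incubated 16 h at 37C, 5% CO2. Viability read as ATP luminescence with CellTiter-Glo after 30 min at room temperature.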

Assay [4] addresses Cellular tumor antigen p53 (Homo sapiens) (UniProt P04637). The assay can be described thus: TOX21_p53_BLA_p3_ratio: Tox21 HCT-116 p53 Agonism Beta-lactamase Assay, Ratio, Phase 3 (AID 2283596). Summed up: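 Cells were seeded at 4000/well, rested 5 h at 37C, then dosed with DMSO compound solutions (217-fold dilution) for 16 h. CCF4-AM substrate was loaded for 2 h at room temperature, and the 460/530 nm emission ratio was fitted for gain of signal versus DMSO.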

The nature of assay [5]: TOX21_p53_BLA_p4_viability: Viability Assessment in the Tox21 HCT-116 p53 Agonism Beta-lactamase Assay, Phase 4 (AID 2283597).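 Further: hits lower the luminescence signal meaning cytotoxicity.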 Summed up: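 Readout: ATP luminescence (CellTiter-Glo), measured 30 min after reagent addition at RT. The reagent followed a 2 h CCF4-AM incubation, and the cells had been exposed to compound for 16 h at 37C.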
The target of assay [6] is Cellular tumor antigen p53 (Homo sapiens) (UniProt P04637). The assay can be described thus: TOX21_p53_BLA_p5_ratio: Tox21 HCT-116 p53 Agonism Beta-lactamase Assay, Ratio, Phase 5 (AID 2283599). Summed up:
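HCT-116 p53-bla cells (4000/well) plated 5 h, dosed with compound (217-fold DMSO dilution) for 16 h at 37 C; CCF4-AM substrate 2 h at room temperature. Activity is the 460/530 nm emission ratio (405 nm excitation), fitted in gain-of-signal direction versus DMSO.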

A short description of assay [7]: TOX21_p53_BLA_p5_viability: Viability Assessment in the Tox21 HCT-116 p53 Agonism Beta-lactamase Assay, Phase 5 (AID 2283600). The gist of the method:
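Workflow: seed 4000 cells per well, wait 5 h, add compounds (DMSO, 217-fold dilution), incubate 16 h, load CCF4-AM 2 h, add CellTiter-Glo, read luminescence after 30 min.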

The target in assay [8] is Cellular tumor antigen p53 (Homo sapiens) (UniProt P04637). The assay can be described thus: TOX21_p53_BLA_p4_ratio: Tox21 HCT-116 p53 Agonism Beta-lactamase Assay, Ratio, Phase 4 (AID 2283601). Summed up: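 HCT-116 p53 beta-lactamase reporter cells (4000/well) preincubated 5 h, then compound (217-fold dilution of DMSO stock) for 16 h at 37C. CCF4-AM substrate added 2 h at room temperature; 460/530 nm emission ratio fitted upward versus DMSO.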
Sequence of Cellular tumor antigen p53 (Homo sapiens) (P04637 whole entry, looked up): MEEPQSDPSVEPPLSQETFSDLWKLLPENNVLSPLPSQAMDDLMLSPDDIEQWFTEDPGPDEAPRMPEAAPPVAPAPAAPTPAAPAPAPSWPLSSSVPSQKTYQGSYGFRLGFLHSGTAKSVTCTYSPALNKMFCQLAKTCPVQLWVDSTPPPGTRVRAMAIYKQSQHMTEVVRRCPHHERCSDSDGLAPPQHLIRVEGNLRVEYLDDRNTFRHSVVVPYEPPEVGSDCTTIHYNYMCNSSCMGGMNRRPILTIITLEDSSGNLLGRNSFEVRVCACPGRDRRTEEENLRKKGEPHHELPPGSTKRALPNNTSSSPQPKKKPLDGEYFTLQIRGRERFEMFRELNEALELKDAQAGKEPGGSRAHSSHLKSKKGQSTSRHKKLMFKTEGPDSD

Regarding `O=[N+]([O-])c1ccc(O)c2ncccc12`, the outcome in assay [1], in assay [2], in assay [3], in assay [4], in assay [6] and in assay [7] was inactive. Also, in assay [8], the outcome was inactive. Further, the AC50 (usually the concentration giving half of the maximal activity seen) in assay [5] was 23 µM (active).

In the case of `O=C(O)C[C@H](NC(=O)OCc1ccccc1)C(=O)O`, the compound was classed as inactive in assay [1], in assay [2], in assay [3], in assay [4], in assay [5] and in assay [6]. The call in assay [7] and in assay [8] was inactive.

With `CC1=C(C(=O)OC(C)C)C(c2cccc([N+](=O)[O-])c2)C(C(=O)OC2CN(C(c3ccccc3)c3ccccc3)C2)=C(N)N1` (stereo not given), the AC50 was 10.3 µM (active) in assay [1]; 18.3 µM (active) in assay [2]; 9.2 µM (active) in assay [3]; 17.7 µM (active) in assay [4]; 34.2 µM (active) in assay [5]; 43.6 µM (active) in assay [6]. Further, the AC50 was 38 µM (active) in assay [7] and 43.5 µM (active) in assay [8].

In the case of `CCOc1ccc([N+](=O)[O-])cc1`, the call in assay [1] and in assay [2] was inactive. Besides, the AC50 in assay [3] was 70.9 µM (active); in assay [4], 80.9 µM (active); in assay [5], 46.7 µM (active); in assay [6], 84.9 µM (active); in assay [7], 61.1 µM (active); in assay [8], 81.5 µM (active).

In the case of `c1ccc(OCc2ccc(CCCN3CCOCC3)cc2)cc1`, the compound was classed as inactive in assay [1], in assay [2], in assay [3], in assay [4], in assay [5] and in assay [6]. In addition, the call in assay [7] and in assay [8] was inactive.

As to `N=C1N=C(N)c2cc3ccccc3cc21`, the half-maximal activity concentration (AC50) in assay [1] is 23.6 µM (active); in assay [2] it was 11.6 µM (active); in assay [3], 38.5 µM (active); in assay [4] it was 18.5 µM (active); in assay [5], 21 µM (active); in assay [6], 15 µM (active). Further, the values for the AC50 in assay [7] and in assay [8] were 27.4 µM (active) and 19.8 µM (active), respectively.

For the compound `NCCOCCN`, the result in assay [1], in assay [2], in assay [3], in assay [4], in assay [5] and in assay [6] was inactive. Besides, the result in assay [7] and in assay [8] was inactive.

`O=C(Nc1ccc(Cl)cc1)Nc1ccc(Cl)c(C(F)(F)F)c1`: the half-maximal activity concentration (AC50) was 32.8 µM (active) in assay [1]; 5.23 µM (active) in assay [2]; 11.2 µM (active) in assay [4]; 33.1 µM (active) in assay [5]; 19.5 µM (active) in assay [6]; 39.6 µM (active) in assay [7]. Besides, in assay [8], the AC50 is 6.95 µM (active). For the same compound, the compound was classed as inactive in assay [3].

Regarding `NC(=O)C(=O)NN=Cc1ccc([N+](=O)[O-])o1`, the outcome in assay [1], in assay [3], in assay [4] and in assay [7] was inactive. Also, the AC50 in assay [2] is 39.8 µM (active); in assay [5], 42.3 µM (active); in assay [6], 37.1 µM (active); in assay [8] it was 41.8 µM (active).

As for `COCCCC/C(=N\OCCN)c1ccc(C(F)(F)F)cc1`, the call in assay [1], in assay [2], in assay [3], in assay [4], in assay [5] and in assay [6] was inactive. Also, the result in assay [7] and in assay [8] was inactive.

On to `CC[C@H](C)[C@H]1O[C@]2(CC[C@@H]1C)C[C@@H]1C[C@@H](C/C=C(\C)[C@@H](O[C@H]3C[C@H](OC)[C@@H](O[C@H]4C[C@H](OC)[C@@H](O)[C@H](C)O4)[C@H](C)O3)[C@@H](C)/C=C/C=C3\CO[C@@H]4[C@H](O)C(C)=C[C@@H](C(=O)O1)[C@]34O)O2`, for which the AC50 in assay [1] is 5.51 µM (active); in assay [2], 17.6 µM (active); in assay [3] it was 6.87 µM (active); in assay [4], 14.5 µM (active); in assay [5], 6.4 µM (active); in assay [6], 8.8 µM (active). Further, the AC50 is 7.23 µM (active) in assay [7] and 9.63 µM (active) in assay [8].

For `CCN1/C(=C/C=C/c2sc3ccccc3[n+]2CC)Sc2ccccc21`, the call in assay [1] and in assay [7] was inactive. For the same compound, the AC50 in assay [2] was 9.06 µM (active); in assay [3] it was 4.58 µM (active); in assay [4] it was 23.5 µM (active); in assay [5] it was 20 µM (active); in assay [6] it was 11.5 µM (active); in assay [8] it was 12.9 µM (active).

Turning to `CC[C@@H]([C@H](C)O)n1ncn(-c2ccc(N3CCN(c4ccc(OC[C@@H]5CO[C@@](Cn6cncn6)(c6ccc(F)cc6F)C5)cc4)CC3)cc2)c1=O`, the outcome in assay [1], in assay [2], in assay [3], in assay [4], in assay [6] and in assay [7] was inactive. Besides, the outcome in assay [8] was inactive. Moreover, in assay [5], the AC50 is 18.1 µM (active).

On to `Cc1ccc(-n2nc(C(C)(C)C)cc2NC(=O)Nc2ccc(OCCN3CCOCC3)c3ccccc23)cc1`, for which the call in assay [1], in assay [2], in assay [3], in assay [4], in assay [5] and in assay [6] was inactive. The result in assay [7] and in assay [8] was inactive.

Take `CC(C)=CCC1C(=O)N(c2ccccc2)N(c2ccccc2)C1=O`: the AC50 in assay [1] was 32.6 µM (active); in assay [2], 7.19 µM (active); in assay [3] it was 34.3 µM (active); in assay [4] it was 10.2 µM (active); in assay [5] it was 33.5 µM (active); in assay [6], 7.67 µM (active). The AC50 in assay [7] was 42.1 µM (active). For the same compound, in assay [8], the result was inactive.

Regarding `CC(C(=O)O)c1ccc(C2CCCCC2)c2ccccc12` (stereo not given), the result in assay [1], in assay [2], in assay [3], in assay [4], in assay [6] and in assay [7] was inactive. Further, in assay [8], the result was inactive. Further, the AC50 in assay [5] was 31.1 µM (active).

As to `c1ccc(-c2ccc(C(c3ccccc3)n3ccnc3)cc2)cc1` (stereo not given), the outcome in assay [1], in assay [3] and in assay [7] was inactive. The AC50 was 35.9 µM (active) in assay [2]; 39.5 µM (active) in assay [4]; 38.2 µM (active) in assay [5]; 36.5 µM (active) in assay [6]; 34.1 µM (active) in assay [8].

Consider `CN[C@H]1CC[C@@H](c2ccc(Cl)c(Cl)c2)c2ccccc21`, for which the AC50 is 33.6 µM (active) in assay [1], 42 µM (active) in assay [3], 34.6 µM (active) in assay [5] and 36.8 µM (active) in assay [8]. The outcome in assay [2], in assay [4], in assay [6] and in assay [7] was inactive.

Consider `Cc1c(C)n(CCN(C)C)c2ccc(C(=O)OCCN(C)C)cc12`, for which the compound was classed as inactive in assay [1], in assay [2], in assay [3], in assay [4], in assay [5] and in assay [6]. For the same compound, the compound was classed as inactive in assay [7]. In addition, the AC50 in assay [8] is 40.2 µM (active).

As to `CCCC(c1cc(C(C)(C)C)c(O)cc1C)c1cc(C(C)(C)C)c(O)cc1C`, the AC50 in assay [1] was 15 µM (active); in assay [2], 32.8 µM (active); in assay [3], 19.5 µM (active); in assay [4] it was 30.6 µM (active); in assay [5], 9.81 µM (active); in assay [6], 32.2 µM (active). Moreover, the AC50 in assay [7] was 17.2 µM (active); in assay [8], 19.7 µM (active).
